Shown are actives, neighbours in structure and some others; about 3.5% of the full set was active somewhere.
GPR151 activ – human GPR151 activation; Q8TDV0; PathHunter beta-arrestin GPR151 cells, luminescence; activation, % at 11.2 µM; 650,000 compounds, 1% hits; in the data active = activation above about 4.9%;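 note: 0% = median of compound wells and 100% = cells with positive control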
FBW7 activator – human FBW7 E3 ligase activation, primary screen. Q969H0. AlphaScreen FBW7–phospho-cyclin E peptide binding, activator screen. normalized activity (activation), % at 26.1 µM. 650,000 compounds, 0.13% hits; in the data active = normalized activity above about 1.9%;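 note: purified mutant Fbw7 with reduced substrate affinity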
Target sequence (Q969H0 whole entry, looked up): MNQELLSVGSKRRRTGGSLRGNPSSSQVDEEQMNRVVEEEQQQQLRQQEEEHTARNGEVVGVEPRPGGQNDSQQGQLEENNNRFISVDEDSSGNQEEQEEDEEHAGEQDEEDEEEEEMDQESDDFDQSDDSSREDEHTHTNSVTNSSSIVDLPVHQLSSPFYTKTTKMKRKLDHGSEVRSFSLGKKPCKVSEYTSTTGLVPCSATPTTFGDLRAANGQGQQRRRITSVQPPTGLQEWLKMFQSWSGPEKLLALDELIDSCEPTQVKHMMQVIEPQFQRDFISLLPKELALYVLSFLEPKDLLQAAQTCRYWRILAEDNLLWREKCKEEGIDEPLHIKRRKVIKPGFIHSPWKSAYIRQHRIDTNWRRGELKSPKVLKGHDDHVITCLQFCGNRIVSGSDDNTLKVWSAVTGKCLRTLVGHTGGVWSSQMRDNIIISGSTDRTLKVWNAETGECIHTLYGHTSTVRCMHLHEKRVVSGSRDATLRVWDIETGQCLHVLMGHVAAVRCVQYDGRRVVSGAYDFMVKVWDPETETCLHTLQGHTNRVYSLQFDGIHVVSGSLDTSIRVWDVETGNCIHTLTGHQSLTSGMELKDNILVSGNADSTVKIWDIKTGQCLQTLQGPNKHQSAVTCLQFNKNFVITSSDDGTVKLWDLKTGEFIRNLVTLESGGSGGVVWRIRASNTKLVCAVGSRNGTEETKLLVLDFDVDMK
MITF inh – inhibitors of human MITF | AlphaScreen MITF homodimerization, bead proximity signal | 650,000 compounds, 0.91% hits | inhibition, % at 2.6 µM | O75030 | AID 1259374; in the data active = inhibition above about 50%;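 note: 0% = vehicle wells with protein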
TEAD-YAP block – TEAD-YAP interaction inhibition; HEK-TIYL cells, TEAD-Gal4/YAP UAS-luciferase luminescence; inhibition, % at 9.12 µM; 640,000 compounds, 1.4% hits; AID 1259422; in the data active = inhibition above about 32%;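 note: 0% = median of test compound wells and 100% = reference inhibitor wells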
GPR151 confirm – human GPR151 activation, confirmation screen; activation, % at 11.2 µM; GPR151 PathHunter beta-arrestin cells, luminescence, 90 min; % of EA-reagent control over plate median; shares compounds with GPR151 activ; AID 1508609; 6,700 tested, under 10 active;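 active = mean percent activation across replicates above the confirmation screen cutoff of 4.91%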
GPR119 ag – activates human GPR119 in a GPR151 counter-screen; 6,700 compounds, 0.3% hits; shares compounds with GPR151 activ; GPR119 PathHunter beta-arrestin cells, luminescence, 90 min; 0 = compound-well median, 100 = enzyme-acceptor control; activation, % at 11.2 µM;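 active = mean percent activation in the counterscreen above 29.09%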;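 note: counterscreen on off-target GPR119 to flag nonselective hits from the GPR151 activator screen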
* marks the source's active call; other numbers are inactive results; . = no result given; ! = repeats disagree.

SMILES	GPR151 activ	FBW7 activator	MITF inh	TEAD-YAP block	GPR151 confirm	GPR119 ag
O=C(CNC1CCCC1)Nc1ccccc1N1CCCCCC1	2.0	0.0	17.5	-3.3	.	.
CCOc1ccc(C2NC(=O)NC3=C2C(=O)N(CCc2ccccc2)C3)cc1 (configuration not stated)	-1.2	0.0	-2.3	-3.9	.	.
CCOC(=O)C1(CCc2ccccc2)CCN(Cc2cnc(C)s2)CC1	9.8*	-0.1	-2.3	-5.3	0.0	-5.9
CCc1cccc(CC)c1NC(=O)CCCC(=O)O	6.6*	0.9	9.1	3.0	-0.1	0.1
COc1ccc(C(=O)Nn2c(C3CC3)nc3ccccc3c2=O)cc1	-0.2	-0.1	7.2	-1.2	.	.
COC(=O)c1ccc(/C=C2/C(=O)NN(c3ccc(C)c(C)c3)C2=O)cc1	5.2*	-0.1	12.8	-0.8	0.0	0.2
COc1ccc(N2CCN(C3CCCN(C(=O)CCN4CCCCO4)C3)CC2)cc1 (configuration not stated)	5.3*	0.0	5.8	-4.8	1.0	9.9
CCN1C(=O)/C(=C\c2ccc(O)c(Br)c2)SC1=S	0.7	0.0	-17.2	2.8	.	.
Nc1ccccc1-c1nc2ccccc2[nH]c1=O	5.9*	-0.1	3.9	-54.5	-2.2	-15.5
CN(c1ccc(F)cc1)S(=O)(=O)c1ccc2[nH]cc(C(=O)NCC3CCCO3)c(=O)c2c1 (configuration not stated)	5.4*	0.3	-5.4	-1.4	0.0	0.3
CN1CCN(CC(=O)N/N=C\c2ccccc2O)CC1	0.2	-0.1	-1.2	6.1	.	.
COc1cccc(/C=N/NC(=O)COc2cccc(C)c2C)c1O	3.7	-0.1	-9.0	1.9	.	.
COCC(=O)NCC1CCC2(CCN(C/C(C)=C/c3ccccc3)CC2)O1 (configuration not stated)	5.1*	-0.1	-4.3	4.9	0.7	10.0
COc1cccc(CN2CCN(C(=O)c3cc(C(C)C)[nH]n3)CCC2=O)c1	-1.0	0.1	5.3	-13.4	.	.
CCC(NC(=O)Cn1nnnc1CN1CCC(C)CC1)c1ccc(F)cc1 (configuration not stated)	5.6*	0.0	0.6	1.3	0.2	-1.5
O=[N+]([O-])c1ccccc1/C=C/C=N/Nc1ncnc2ccccc12	0.5	-0.1	9.9	-19.4	.	.
O=C(Nc1ccc(S(=O)(=O)N2CCOCC2)cc1)c1ccccc1[N+](=O)[O-]	-0.3	0.1	8.8	-1.4	.	.
COc1ccccc1CNC1CCCN(c2nc(C)c3cc(F)ccc3n2)CC1 (configuration not stated)	5.4*	0.3	7.0	-1.3	0.4	14.1
CCOC(=O)c1sc2ncnc(N3CCN(c4ccccc4Cl)CC3)c2c1C	-0.8	0.0	-1.5	-1.1	.	.
CCN1CCSc2ccc(C(=O)NCC3CCCO3)cc21 (configuration not stated)	8.1*	0.1	5.7	-4.7	-0.5	-6.1
CC(Oc1ccccc1)C(=O)Nc1ccccc1O (configuration not stated)	5.3*	0.1	12.3	-8.4	-0.3	9.6
CC1CCCCN1CC(=O)Nc1ccccc1C(N)=O (configuration not stated)	1.5	0.1	-11.8	-1.3	.	.
S=C(NCCN1CCOCC1)Nc1cccc2ccccc12	5.3*	-0.2	2.3	-2.7	-0.1	-10.3
COc1ccc(CCn2ccc(-c3sc(NCc4ccco4)nc3C)n2)cc1	8.0*	0.1	-2.3	1.7	-0.3	0.3
COc1ccccc1CNc1ccc(N2CCOCC2)c(Cl)c1	0.4	-0.3	10.2	-9.6	.	.
SMILES	GPR151 activ	FBW7 activator	MITF inh	TEAD-YAP block	GPR151 confirm	GPR119 ag
N#C/C(=C\c1ccc(Br)cc1)C(=O)NCc1ccccc1	0.1	0.1	-0.9	-3.4	.	.
O=C(CS(=O)(=O)c1ccccc1)Nc1nc(-c2ccc3ccccc3c2)cs1	1.9	0.0	-7.5	-8.3	.	.
O=C(NCCCN1CCOCC1)c1cc(S(=O)(=O)N2CCOCC2)ccc1Sc1ccc(Br)cc1	5.6*	-0.2	-5.2	-8.3	-1.1	5.3
O=C(Nc1ccc(N2CCOCC2)cc1)c1ccnc(Nc2ccc(-n3ccnc3)cc2)c1	-2.2	-0.2	28.9	-0.1	.	.
COC(=O)c1ccc(C(=O)NCCc2c(C)[nH]c3ccccc23)cc1	1.0	-0.1	2.3	-19.7	.	.
CCOC(=O)N1CCc2c(sc(NC(=O)Cc3ccccc3)c2C(N)=O)C1	-0.9	0.2	17.0	-2.9	.	.
CCCCC[C@H](O)/C=C/[C@H]1C=CC(=O)[C@H]1C/C=C\CCCC(=O)O	5.8*	.	1.7	.	0.8	9.3
Cc1cc(OCC(=O)NCC(C)CN(C)C)ccc1Cl (configuration not stated)	5.8*	-0.1	-11.6	-3.9	1.6	13.6
O=C(O)c1ccc(Cn2cnc3scc(-c4ccccc4)c3c2=O)cc1	5.2*	0.0	-0.4	-0.8	0.2	7.2
O=C(COc1ccccc1-c1ccccc1)NNC(=O)COc1ccccc1[N+](=O)[O-]	7.1*	-0.1	8.2	-9.3	-0.8	1.8
O=C(CCC(=O)OCC(=O)c1ccc([N+](=O)[O-])cc1)Nc1cccc(C(F)(F)F)c1	-0.6	-0.4	7.0	6.3	.	.
COc1cc(NC(=S)NC2CC2)cc(OC)c1	0.0	0.6	3.5	-1.7	.	.
Cc1cc(Br)cn2cc(C(=O)NN)nc12	-0.4	0.0	3.3	-1.4	.	.
COc1ccc(CCNc2ncnc3[nH]ncc23)cc1	2.4	0.1	-2.2	24.7	.	.
COc1cc(/C=C2/C(=O)N(c3ccc(I)cc3)N=C2C)ccc1O	5.4*	-0.1	6.5	2.4	-0.8	2.3
COc1ccc(C2CN3CCSC3=N2)cc1 (configuration not stated)	-1.5	0.1	-6.3	-4.7	.	.
COc1ccccc1N=c1oc2ccccc2cc1C(=O)Nc1ccc(Cl)cc1Cl	1.5	0.1	-1.5	4.3	.	.
Cc1ccc(N(CC(=O)Nc2ccccc2C(C)C)S(C)(=O)=O)cc1	6.5*	0.2	10.0	1.6	1.2	4.7
COCc1cc(=O)[nH]c(SCC(=O)Nc2cc(C)cc(C)c2)n1	-0.4	0.1	15.7	-8.6	.	.
COc1ccc(OC)c(C2C=C(c3ccc(Cl)cc3)Nc3ncnn32)c1 (configuration not stated)	0.1	0.0	14.6	4.0	.	.

High-throughput results (PubChem)
